Source: PubChem BioAssay (EPA / NIEHS)
Active and inactive are the calls of the source. How the source made its calls: active means hit-call score of the fitted dose curve at least 0.9, where 1 is the maximum; inactive means score below 0.9.

Assays:
Details in all cases: mRNA level, 48 h; actives raise or lower the signal
[1] = read-out: Insulin Like Growth Factor 1 (IGF1), IGF1 (gene 3479); test: LTEA_HepaRG_IGF1: Life Technologies and Expression Analysis (LTEA) Assay for Insulin Like Growth Factor 1 (IGF1) using HepaRG (AID 2283506)
In short: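 Differentiated human HepaRG cells were dosed for 48 h in serum-free induction medium with 0.5% DMSO, eight half-log concentrations up to 100 uM, in duplicate. IGF1 mRNA was quantified by qRT-PCR normalized to ACTB, GAPDH, POLR2A; bidirectional fitting versus DMSO.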

[2] = read-out: Intercellular Adhesion Molecule 1 (ICAM1), ICAM1 (gene 3383); test: LTEA_HepaRG_ICAM1: Life Technologies and Expression Analysis (LTEA) Assay for Intercellular Adhesion Molecule 1 (ICAM1) using HepaRG (AID 2283507)
In short: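 HepaRG, 48 h exposure, 8-pt half-log series from 100 uM, 0.5% DMSO vehicle, duplicates. Readout: TaqMan qRT-PCR mRNA, housekeeping-normalized (ACTB/GAPDH/POLR2A). Bidirectional curve fit vs DMSO baseline.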

[3] = read-out: Insulin-like growth factor-binding protein 1 (IGFBP1), IGFBP1 (gene 3484); test: LTEA_HepaRG_IGFBP1: Life Technologies and Expression Analysis (LTEA) Assay for Insulin-like growth factor-binding protein 1 (IGFBP1) using HepaRG (AID 2283508)
In short: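 qRT-PCR mRNA read-out (TaqMan, Fluidigm array), normalised to three housekeeping genes; HepaRG cells, 48 h exposure, 8-pt half-log series from 100 uM, 0.5% DMSO vehicle; bidirectional curve fit vs DMSO baseline.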

[4] = read-out: Interleukin 6 (IL6), IL6 (gene 3569); test: LTEA_HepaRG_IL6: Life Technologies and Expression Analysis (LTEA) Assay for Interleukin 6 (IL6) using HepaRG (AID 2283509)
In short: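 HepaRG cells exposed in duplicate for 48 h to eight half-log concentrations, top 100 uM, in 0.5% DMSO serum-free induction medium. mRNA measured by qRT-PCR, normalized to ACTB, GAPDH and POLR2A. Bidirectional fit versus DMSO.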

[5] = read-out: Interleukin 6 Receptor (IL6R), IL6R (gene 3570); test: LTEA_HepaRG_IL6R: Life Technologies and Expression Analysis (LTEA) Assay for Interleukin 6 Receptor (IL6R) using HepaRG (AID 2283510)
In short: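 Differentiated human HepaRG cells, plated 48 h then switched to serum-free induction medium, were dosed in duplicate for 48 h at eight half-log concentrations up to 100 uM in 0.5% DMSO. IL6R mRNA quantified by qRT-PCR, normalized to ACTB/GAPDH/POLR2A; bidirectional fit versus DMSO.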

[6] = read-out: Potassium channel subfamily K member 1 (KCNK1), KCNK1 (gene 3775); test: LTEA_HepaRG_KCNK1: Life Technologies and Expression Analysis (LTEA) Assay for Potassium channel subfamily K member 1 (KCNK1) using HepaRG (AID 2283511)
In short: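 Differentiated HepaRG cells, 48 h exposure in serum-free induction medium with 0.5% DMSO; 8 concentrations, half-log from 100 uM, duplicate. KCNK1 mRNA by qRT-PCR, normalized to ACTB, GAPDH, POLR2A; bidirectional fit vs DMSO.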

[7] = read-out: Keratin 19 (KRT19), KRT19 (gene 3880); test: LTEA_HepaRG_KRT19: Life Technologies and Expression Analysis (LTEA) Assay for Keratin 19 (KRT19) using HepaRG (AID 2283512)
In short: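 HepaRG, 48 h chemical exposure, 8-pt half-log CRC from 100 uM, 0.5% DMSO vehicle, duplicates. Readout: TaqMan qRT-PCR of KRT19 mRNA, housekeeping-normalized (ACTB/GAPDH/POLR2A). Bidirectional fit vs DMSO baseline.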

[8] = read-out: JUN Transcription Factor, JUN (gene 3725); test: LTEA_HepaRG_JUN: Life Technologies and Expression Analysis (LTEA) Assay for JUN Transcription Factor using HepaRG (AID 2283513)
In short: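 Differentiated HepaRG cells were exposed to chemicals for 48 h in serum-free induction medium, 8 concentrations from 100 uM in half-log steps, 0.5% DMSO vehicle, in duplicate. JUN mRNA was quantified by TaqMan qRT-PCR, normalized to ACTB, GAPDH, POLR2A.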

[9] = read-out: Lipase C (LIPC), LIPC (gene 3990); test: LTEA_HepaRG_LIPC: Life Technologies and Expression Analysis (LTEA) Assay for Lipase C (LIPC) using HepaRG (AID 2283514)
In short: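 HepaRG cells, 48 h after plating, treated in duplicate for 48 h in serum-free induction medium over 8 half-log concentrations from 100 uM, 0.5% DMSO. LIPC mRNA by TaqMan qRT-PCR normalized to ACTB/GAPDH/POLR2A; bidirectional fit versus DMSO.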

[10] = read-out: Lipoprotein lipase (LPL), LPL (gene 4023); test: LTEA_HepaRG_LPL: Life Technologies and Expression Analysis (LTEA) Assay for Lipoprotein lipase (LPL) using HepaRG (AID 2283515)
In short: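 Differentiated HepaRG cells, plated 48 h, then exposed 48 h in serum-free induction medium to 8 concentrations (top 100 uM, half-log steps) in 0.5% DMSO, duplicate. LPL mRNA measured by qRT-PCR, normalized to ACTB, GAPDH and POLR2A.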

[11] = read-out: MicroRNA 122 (MIR122), gene 406906; test: LTEA_HepaRG_MIR122: Life Technologies and Expression Analysis (LTEA) Assay for MicroRNA 122 (MIR122) using HepaRG (AID 2283516); further: the transcript read is the microRNA miR-122
In short: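 Differentiated human HepaRG cells were exposed 48 h in serum-free induction medium to eight half-log concentrations (top 100 uM, 0.5% DMSO). Transcript level was measured by TaqMan qRT-PCR, normalized to ACTB, GAPDH and POLR2A, and fitted bidirectionally versus DMSO.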

[12] = read-out: matrix metalloproteinase-10 (MMP10), MMP10 (gene 4319); test: LTEA_HepaRG_MMP10: Life Technologies and Expression Analysis (LTEA) Assay for matrix metalloproteinase-10 (MMP10) using HepaRG (AID 2283517)
In short: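 Differentiated HepaRG cells in serum-free induction medium exposed 48 h in duplicate to 8-point half-log series up to 100 uM in 0.5% DMSO. mRNA quantified by qRT-PCR, normalised to ACTB, GAPDH, POLR2A; bidirectional fit versus DMSO.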

MYC, MYC (gene 4609) = test: LTEA_HepaRG_MYC: Life Technologies and Expression Analysis (LTEA) Assay for MYC using HepaRG (AID 2283518)
In short: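 qRT-PCR read-out of MYC transcript (Fluidigm TaqMan, housekeeping-normalized) after 48 h chemical exposure of HepaRG cells; eight concentrations, top 100 uM, half-log steps. Bidirectional curve fitting against 0.5% DMSO vehicle baseline.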

[13] = read-out: matrix metalloproteinase-3 (MMP3), MMP3 (gene 4314); test: LTEA_HepaRG_MMP3: Life Technologies and Expression Analysis (LTEA) Assay for matrix metalloproteinase-3 (MMP3) using HepaRG (AID 2283519)
In short: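 HepaRG cells (~100,000/well) in serum-free induction medium were dosed in duplicate for 48 h with an 8-point half-log series from 100 uM, 0.5% DMSO. MMP3 mRNA was quantified by Fluidigm TaqMan qRT-PCR, normalized to three housekeeping genes.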

[14] = read-out: Paternally Expressed 10 (PEG10), PEG10 (gene 23089); test: LTEA_HepaRG_PEG10: Life Technologies and Expression Analysis (LTEA) Assay for Paternally Expressed 10 (PEG10) using HepaRG (AID 2283520)
In short: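 Differentiated HepaRG cells, plated 48 h then switched to serum-free induction medium, were exposed in duplicate for 48 h to eight half-log concentrations topping at 100 uM in 0.5% DMSO. PEG10 mRNA was quantified by TaqMan qRT-PCR, normalised to ACTB, GAPDH and POLR2A.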

[15] = read-out: Protein phosphatase 2A (PPP2R4), PTPA (gene 5524); test: LTEA_HepaRG_PPP2R4: Life Technologies and Expression Analysis (LTEA) Assay for Protein phosphatase 2A (PPP2R4) using HepaRG (AID 2283522)
In short: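 Differentiated HepaRG cells in serum-free induction medium were exposed in duplicate for 48 h to eight concentrations, top 100 uM with half-log dilutions, in 0.5% DMSO. PPP2R4 mRNA was quantified by TaqMan qRT-PCR, normalized to ACTB, GAPDH and POLR2A.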

[16] = read-out: Phosphatase and tensin (PTEN), PTEN (gene 5728); test: LTEA_HepaRG_PTEN: Life Technologies and Expression Analysis (LTEA) Assay for Phosphatase and tensin (PTEN) using HepaRG (AID 2283523)
In short: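 HepaRG cells, 48 h after plating, exposed in duplicate for 48 h in serum-free induction medium to 8 half-log concentrations up to 100 uM (0.5% DMSO). PTEN mRNA by qRT-PCR, normalized to ACTB, GAPDH, POLR2A; bidirectional fit versus DMSO.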

[17] = read-out: solute carrier (SLC22A1), SLC22A1 (gene 6580); test: LTEA_HepaRG_SLC22A1: Life Technologies and Expression Analysis (LTEA) Assay for solute carrier (SLC22A1) using HepaRG (AID 2283524)
In short: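 Differentiated human HepaRG cells in serum-free induction medium, exposed 48 h in duplicate to 8-point half-log series from 100 µM top in 0.5% DMSO. SLC22A1 mRNA by TaqMan qRT-PCR normalized to ACTB, GAPDH, POLR2A; bidirectional fit versus DMSO.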

[18] = read-out: Pyruvate Dehydrogenase Kinase 4 (PDK4), PDK4 (gene 5166); test: LTEA_HepaRG_PDK4: Life Technologies and Expression Analysis (LTEA) Assay for Pyruvate Dehydrogenase Kinase 4 (PDK4) using HepaRG (AID 2283525)
In short: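 HepaRG cells plated 48 h, then switched to serum-free induction medium and exposed in duplicate for 48 h to 8 half-log concentrations from 100 uM in 0.5% DMSO. PDK4 mRNA measured by qRT-PCR, normalized to ACTB, GAPDH and POLR2A; bidirectional fit versus DMSO.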

[19] = read-out: Nuclear factor NF-kappa-B p105 subunit (Homo sapiens) (UniProt P19838); test: LTEA_HepaRG_NFKB1: Life Technologies and Expression Analysis (LTEA) Assay for Nuclear Factor Kappa B Subunit 1 (NFKB1) using HepaRG (AID 2283521)
In short: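 HepaRG, 48 h exposure; 8-pt half-log series from 100 uM in 0.5% DMSO; duplicates. Readout: NFKB1 mRNA by qRT-PCR (Fluidigm arrays), housekeeping-normalized. Gain/loss fit vs DMSO baseline.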

Measured: AC50

Sequence of Nuclear factor NF-kappa-B p105 subunit (Homo sapiens) (P19838 whole entry, looked up): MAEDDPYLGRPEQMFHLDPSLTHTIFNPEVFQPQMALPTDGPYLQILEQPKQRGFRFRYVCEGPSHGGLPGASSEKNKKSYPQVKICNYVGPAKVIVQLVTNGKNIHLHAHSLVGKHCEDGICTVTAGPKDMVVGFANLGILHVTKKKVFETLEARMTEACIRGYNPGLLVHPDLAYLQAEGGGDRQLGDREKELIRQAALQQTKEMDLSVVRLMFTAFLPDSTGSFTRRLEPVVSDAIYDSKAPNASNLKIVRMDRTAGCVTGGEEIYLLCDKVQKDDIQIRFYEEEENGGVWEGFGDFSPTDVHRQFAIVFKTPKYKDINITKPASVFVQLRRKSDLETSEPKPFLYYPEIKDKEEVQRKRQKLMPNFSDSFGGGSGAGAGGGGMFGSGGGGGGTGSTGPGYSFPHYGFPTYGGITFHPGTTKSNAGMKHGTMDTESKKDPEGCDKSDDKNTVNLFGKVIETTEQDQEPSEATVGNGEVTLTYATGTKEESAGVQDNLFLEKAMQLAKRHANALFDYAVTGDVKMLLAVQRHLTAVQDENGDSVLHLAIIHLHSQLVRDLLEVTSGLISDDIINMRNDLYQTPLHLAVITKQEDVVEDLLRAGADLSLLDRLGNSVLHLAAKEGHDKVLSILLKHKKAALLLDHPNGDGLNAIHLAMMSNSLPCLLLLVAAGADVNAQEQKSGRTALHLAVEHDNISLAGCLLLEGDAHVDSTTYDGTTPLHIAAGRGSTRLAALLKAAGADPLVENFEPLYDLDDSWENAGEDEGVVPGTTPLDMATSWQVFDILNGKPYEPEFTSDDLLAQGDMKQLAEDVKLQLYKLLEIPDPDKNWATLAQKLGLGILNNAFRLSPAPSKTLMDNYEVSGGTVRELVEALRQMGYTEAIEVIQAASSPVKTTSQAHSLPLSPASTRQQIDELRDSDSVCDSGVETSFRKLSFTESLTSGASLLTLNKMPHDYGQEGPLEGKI

CC(C)(C)OOC(C)(C)CCC(C)(C)OOC(C)(C)C
not listed: [19]
inactive: all other assays above

Nc1ccc(N=Nc2ccccc2)cc1
active: [1] 12.8 µM | [2] 30.9 µM | [5] 13 µM | [7] 50 µM | [9] 12.8 µM | [10] 22.3 µM | [11] 18.1 µM | [14] 18.4 µM | [16] 25 µM | [17] 13.6 µM | [18] 13.4 µM
inactive: [3] | [4] | [6] | [8] | [12] | [13]

CCC[CH2][Sn]([Cl])([CH2]CCC)[CH2]CCC
active: [1] 4.72 µM | [3] 2.29 µM | [4] 2.73 µM | [5] 50 µM | [6] 2.85 µM | [7] 0.297 µM | [8] 3.32 µM | [9] 1.46 µM | [11] 12.8 µM | [12] 1.73 µM | [13] 1.87 µM | [19] 9.07 µM | [17] 1.49 µM
inactive: [2] | [10] | [14] | [15] | [16] | [18]

CCN(CC)CCO
inactive: all assays above

Clc1ccccc1Cl
not listed: [15]
inactive: all other assays above

Oc1ccccc1Cl
inactive: all assays above

O=[N+]([O-])C(Br)(CO)CO
not listed: [12]
inactive: all other assays above

Nc1ccc(Oc2ccc(N)cc2)cc1
not listed: [12]
inactive: all other assays above

ClCCOCCCl
not listed: [12]
inactive: all other assays above

Nc1ccc(Cc2ccc(N)cc2)cc1
not listed: [13]
inactive: all other assays above

Cn1cc(-c2ccccc2)c(=O)c(-c2cccc(C(F)(F)F)c2)c1
active: [3] 50 µM | [14] 23.5 µM | [18] 50 µM
not listed: MYC, MYC (gene 4609) | [15]
inactive: all other assays above

[As]#[In]
not listed: MYC, MYC (gene 4609) | [15]
inactive: all other assays above

C1=Cc2cccc3cccc1c23
not listed: MYC, MYC (gene 4609) | [15]
inactive: all other assays above

ClC1=C(Cl)C2(Cl)C3C(Cl)C=CC3C1(Cl)C2(Cl)Cl (configuration not stated)
active: [1] 5.6 µM | MYC, MYC (gene 4609) 37.1 µM | [18] 50 µM
not listed: [12] | [15]
inactive: all other assays above
